Data: PubChem BioAssay (NCI)
The panel holds about 83,000 compounds, 20% with a hit somewhere; the sample as a whole holds those more often.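 How to read the values: 0–100, growth inhibition (40 = 60% inhibited); 0, no net growth; -100 to 0, cell death (-40 = 40% of starting cells died; -100 = all dead).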 Activity calls are given as the source filed them. The calls were made as follows: active = growth percent below 10; inactive = the rest.

Assays:
Assay in all cases: NCI-60 one-dose screen, 48 h (100 = growth as untreated, 0 = no growth, -100 = all killed)
Conditions in all cases: 10 µM
NCI-H23 lung = test system: NCI-H23 lung
NCI-H226 lung = test system: NCI-H226 lung
NCI-H322M lung = test system: NCI-H322M lung
HOP-62 NSCLC = test system: HOP-62 NSCLC
NCI-H460 lung = test system: NCI-H460 lung
NCI-H522 lung = test system: NCI-H522 lung
A549/ATCC NSCLC = test system: A549/ATCC NSCLC
786-0 renal = test system: 786-0 renal
COLO 205 colon = test system: COLO 205 colon
DU-145 prostate = test system: DU-145 prostate

Measured: growth

O=C1OCC2=C1C(c1ccc(Cl)c(Cl)c1)c1cc3c(cc1N2CCO)OCCO3 (stereo not given)
inactive: NCI-H23 lung 32.5% | NCI-H226 lung 25.4% | NCI-H322M lung 37.3% | HOP-62 NSCLC 34.1% | A549/ATCC NSCLC 22.6% | 786-0 renal 25.7%
active: NCI-H460 lung 6.2% | NCI-H522 lung -26.7% | COLO 205 colon -11.9% | DU-145 prostate 6.74%

Cc1c(Cl)cccc1NC(=O)c1sc2nc3c(cc2c1N)C(=O)CCC3
active: NCI-H460 lung 4.71% | NCI-H522 lung -28.4% | COLO 205 colon -30% | DU-145 prostate -17.7%
inactive: NCI-H23 lung 16.4% | NCI-H226 lung 55.8% | NCI-H322M lung 27.8% | HOP-62 NSCLC 34% | A549/ATCC NSCLC 16.7% | 786-0 renal 37.7%

CN1CCCNc2c(c(=O)c2=O)NCCCN(C)CCCNc2c(c(=O)c2=O)NCCCN(C)CCCNc2c(c(=O)c2=O)NCCCN(C)CCCNc2c(c(=O)c2=O)NCCCN(C)CCCNc2c(c(=O)c2=O)NCCCN(C)CCCNc2c(c(=O)c2=O)NCCCN(C)CCCNc2c(c(=O)c2=O)NCCC1
active: DU-145 prostate -30.2%
inactive: NCI-H23 lung 46.8% | NCI-H226 lung 74.6% | NCI-H322M lung 44.8% | HOP-62 NSCLC 49.1% | NCI-H460 lung 32.1% | NCI-H522 lung 56.1% | A549/ATCC NSCLC 37.1% | 786-0 renal 54.3% | COLO 205 colon 13.9%

N=c1nc(N)ncn1-c1ccccc1
inactive: NCI-H23 lung 93.1% | NCI-H226 lung 89.9% | NCI-H322M lung 108% | HOP-62 NSCLC 92.9% | NCI-H460 lung 106% | NCI-H522 lung 83.1% | A549/ATCC NSCLC 92.4% | 786-0 renal 98% | COLO 205 colon 101% | DU-145 prostate 112%

O=C(c1ccc(Cl)cc1Cl)N1CCOCC1
inactive: NCI-H23 lung 97.3% | NCI-H226 lung 96.8% | NCI-H322M lung 101% | HOP-62 NSCLC 97% | NCI-H460 lung 104% | NCI-H522 lung 103% | A549/ATCC NSCLC 98.4% | 786-0 renal 97.4% | COLO 205 colon 111% | DU-145 prostate 109%

COc1cc(-c2cc(-c3cc4c([nH]c5ccccc54)c(-c4cc(OC)c(OC)c(OC)c4)n3)cc(-c3ccccc3)n2)cc(OC)c1OC
inactive: NCI-H23 lung 69.1% | NCI-H226 lung 77% | NCI-H322M lung 95% | HOP-62 NSCLC 78% | NCI-H460 lung 64.8% | NCI-H522 lung 43.4% | A549/ATCC NSCLC 42.8% | 786-0 renal 79.6% | COLO 205 colon 84.8% | DU-145 prostate 97.5%

COc1ccc(-c2nc3sc(C4CC4)nn3c2/C=C2/C(=O)Nc3ccc(OC)cc32)cc1
inactive: NCI-H23 lung 82% | NCI-H226 lung 63.7% | NCI-H322M lung 61.6% | HOP-62 NSCLC 80.9% | NCI-H460 lung 77.7% | NCI-H522 lung 63.8% | A549/ATCC NSCLC 75.5% | 786-0 renal 86% | COLO 205 colon 88.5% | DU-145 prostate 62.3%

Clc1ccc2c(NCCCNc3nccc(Nc4ccc(Br)cc4)n3)ccnc2c1
inactive: NCI-H23 lung 46.8% | NCI-H226 lung 90.1%
active: NCI-H322M lung -19.9% | HOP-62 NSCLC 1.45% | NCI-H460 lung -45.9% | NCI-H522 lung -83.2% | A549/ATCC NSCLC -71.7% | 786-0 renal -98.9% | COLO 205 colon -84.3% | DU-145 prostate 9.83%

COc1ccc(-c2nn(-c3cccc(NC(=O)c4ccc(Cl)c(Cl)c4)c3)cc2-c2ccncc2)cc1Cl
inactive: NCI-H23 lung 94.9% | NCI-H226 lung 83.5% | NCI-H322M lung 83.6% | HOP-62 NSCLC 94% | NCI-H460 lung 79.4% | NCI-H522 lung 33.3% | A549/ATCC NSCLC 70% | 786-0 renal 80% | COLO 205 colon 86.2% | DU-145 prostate 92.1%

COc1cc(CNc2ccccc2C(=O)N2CCN(C(=O)c3cc(-c4cc(OC)c(OC)c(OC)c4)n4nc(-c5ccccc5)cc4n3)CC2)cc(OC)c1OC
active: NCI-H522 lung 7.02%
inactive: NCI-H23 lung 61.7% | NCI-H226 lung 76.5% | NCI-H322M lung 43.7% | HOP-62 NSCLC 53.9% | NCI-H460 lung 11.7% | A549/ATCC NSCLC 37.8% | 786-0 renal 50.8% | COLO 205 colon 46.8% | DU-145 prostate 67.7%

C=C(Cl)[C@@](Cl)(CBr)CC[C@@H](Br)C(C)(C)Cl
inactive: NCI-H23 lung 83.2% | NCI-H226 lung 105% | NCI-H522 lung 85.1%
active: NCI-H322M lung -98.1% | HOP-62 NSCLC -93.2% | NCI-H460 lung -47.7% | A549/ATCC NSCLC -6.36% | 786-0 renal -65.5% | COLO 205 colon -70.3% | DU-145 prostate -94.3%

C[C@]12CC[C@@H]3c4ccc(O)cc4C[C@@H](O)[C@H]3[C@@H]1CC[C@@H]2O
inactive: NCI-H23 lung 110% | NCI-H226 lung 101% | NCI-H322M lung 102% | HOP-62 NSCLC 108% | NCI-H460 lung 108% | NCI-H522 lung 106% | A549/ATCC NSCLC 94.6% | 786-0 renal 105% | COLO 205 colon 119% | DU-145 prostate 110%

CCCCCCCCCCCC[n+]1ccc(C(N)=O)cc1
active: NCI-H522 lung 4.75% | COLO 205 colon -73%
inactive: NCI-H23 lung 23.5% | NCI-H226 lung 35% | NCI-H322M lung 88.7% | HOP-62 NSCLC 33.7% | NCI-H460 lung 16.8% | A549/ATCC NSCLC 73.7% | 786-0 renal 40% | DU-145 prostate 43%

CN(C)c1ccc(N=C2C=CC(=O)c3ccccc32)cc1
inactive: NCI-H23 lung 35.1% | NCI-H226 lung 91.7% | NCI-H322M lung 14.9% | HOP-62 NSCLC 82.5% | NCI-H460 lung 15.3% | NCI-H522 lung 48.2% | A549/ATCC NSCLC 28% | 786-0 renal 90.3% | COLO 205 colon 11.8%
active: DU-145 prostate -58%

O=C1/C(=C\c2ccc(F)cc2)CN(C(=O)c2ccccc2F)C/C1=C\c1ccc(F)cc1
active: NCI-H226 lung -32.9% | HOP-62 NSCLC -15.5% | NCI-H522 lung -69.5% | 786-0 renal -51% | COLO 205 colon -42.9% | DU-145 prostate -10.4%
inactive: NCI-H23 lung 16.4% | NCI-H322M lung 77.6% | NCI-H460 lung 17.8% | A549/ATCC NSCLC 12.9%

COc1cc(NC(=O)c2sc3nc4c(cc3c2N)C(O)CCC4)cc(OC)c1 (stereo not given)
inactive: NCI-H23 lung 99.3% | NCI-H226 lung 97.1% | NCI-H322M lung 88.7% | HOP-62 NSCLC 65.8% | NCI-H460 lung 104% | NCI-H522 lung 69% | A549/ATCC NSCLC 86.1% | 786-0 renal 97.3% | COLO 205 colon 105% | DU-145 prostate 108%

CC(=O)/C(=C/c1ccccc1)C(=O)CC(C)C
inactive: NCI-H23 lung 100% | NCI-H226 lung 106% | NCI-H322M lung 116% | HOP-62 NSCLC 115% | NCI-H460 lung 99.8% | NCI-H522 lung 95.2% | A549/ATCC NSCLC 97% | 786-0 renal 95.9% | COLO 205 colon 100% | DU-145 prostate 92.8%

Clc1cc2c(c(CSc3nc4ccccc4n4cccc34)c1)OCOC2
inactive: NCI-H23 lung 77.9% | NCI-H226 lung 134% | NCI-H322M lung 83.2% | HOP-62 NSCLC 88.2% | NCI-H460 lung 66.6% | NCI-H522 lung 59.8% | A549/ATCC NSCLC 29.9% | 786-0 renal 93.4% | COLO 205 colon 84.1% | DU-145 prostate 106%

O=C1/C(=C/c2ccc([N+](=O)[O-])o2)Oc2ccccc21
inactive: NCI-H226 lung 23.9% | NCI-H322M lung 91.6% | HOP-62 NSCLC 62.2% | NCI-H460 lung 31.8% | A549/ATCC NSCLC 62.5%
active: NCI-H23 lung -8.25% | NCI-H522 lung -79.6% | 786-0 renal -38.5% | COLO 205 colon -66% | DU-145 prostate -8.6%

Cc1ncc(-c2ccoc2)c(NC2CCCCCC2)n1
inactive: NCI-H23 lung 97.9% | NCI-H226 lung 103% | NCI-H322M lung 80.7% | HOP-62 NSCLC 102% | NCI-H460 lung 106% | NCI-H522 lung 82.8% | A549/ATCC NSCLC 101% | 786-0 renal 99.2% | COLO 205 colon 106% | DU-145 prostate 110%

O=C(Nc1cccc(-n2cc(-c3ccncc3)c(-c3ccc(O)c(Cl)c3)n2)c1)c1cccc(C(F)(F)F)c1
inactive: NCI-H23 lung 41.9% | NCI-H226 lung 68% | NCI-H322M lung 47% | HOP-62 NSCLC 47.2% | NCI-H460 lung 17.2% | NCI-H522 lung 28.2% | A549/ATCC NSCLC 16.1% | 786-0 renal 21.4% | COLO 205 colon 98.8% | DU-145 prostate 51.1%

CN(C)Cc1cn(-c2ncc(-c3ccc(C(F)(F)F)cc3)c(NC3CCCCCC3)n2)nn1
inactive: NCI-H23 lung 95.6% | NCI-H226 lung 88.8% | NCI-H322M lung 88.3% | HOP-62 NSCLC 94.2% | NCI-H460 lung 93.4% | NCI-H522 lung 73.5% | A549/ATCC NSCLC 95.2% | 786-0 renal 90.4% | COLO 205 colon 70.9% | DU-145 prostate 89.3%

Nc1nc(Nc2ccccc2)n[nH]1
inactive: NCI-H23 lung 94.7% | NCI-H226 lung 96.8% | NCI-H322M lung 108% | HOP-62 NSCLC 92.3% | NCI-H460 lung 108% | NCI-H522 lung 17.7% | A549/ATCC NSCLC 34.8% | 786-0 renal 101% | COLO 205 colon 114% | DU-145 prostate 117%

COc1cc(-c2cc(/C=C3\C(=O)Nc4ccccc43)[nH]n2)cc(OC)c1OC
inactive: NCI-H23 lung 56% | NCI-H226 lung 66.3% | NCI-H322M lung 68.6% | HOP-62 NSCLC 65% | NCI-H460 lung 74.7% | NCI-H522 lung 64.5% | A549/ATCC NSCLC 54.6% | 786-0 renal 84.2% | COLO 205 colon 32.3% | DU-145 prostate 82.5%

O=C(CC(C(=O)c1ccccc1)N1CCOCC1)c1ccccc1 (stereo not given)
inactive: NCI-H23 lung 97.4% | NCI-H226 lung 90.3% | NCI-H322M lung 109% | HOP-62 NSCLC 106% | NCI-H460 lung 102% | NCI-H522 lung 74.7% | A549/ATCC NSCLC 91.9% | 786-0 renal 98.8% | COLO 205 colon 58.5% | DU-145 prostate 101%

COc1ccc(C2CC(c3ccc(N(C)C)cc3)=NN2c2ccc(S(N)(=O)=O)cc2)cc1 (stereo not given)
inactive: NCI-H23 lung 53.6% | NCI-H226 lung 52.4% | NCI-H322M lung 83.1% | HOP-62 NSCLC 78.2% | NCI-H460 lung 29.2% | NCI-H522 lung 40.9% | A549/ATCC NSCLC 26.1% | 786-0 renal 64.3% | COLO 205 colon 55.4% | DU-145 prostate 78.4%

O=C(O)C(SC(C(=O)O)c1ccccc1)c1ccccc1 (stereo not given)
inactive: NCI-H23 lung 99.8% | NCI-H226 lung 95.9% | NCI-H322M lung 118% | HOP-62 NSCLC 107% | NCI-H460 lung 110% | NCI-H522 lung 108% | A549/ATCC NSCLC 103% | 786-0 renal 103% | COLO 205 colon 113% | DU-145 prostate 104%
